Compounds with a hit are over-represented: about 21% of the library has one in this group of screens.
Giardia FBPA inh – inhibitors of Giardia lamblia fructose-1,6-bisphosphate aldolase | 290,000 compounds, 0.71% hits | Potency, µM (series often up to 59.6 µM), actives largely listed as inhibitors | AID 2451 | purified Giardia FBPA; also: nearly all actives have a fitted effect of over 55% in size
Target sequence (A8B2U2 whole entry, looked up): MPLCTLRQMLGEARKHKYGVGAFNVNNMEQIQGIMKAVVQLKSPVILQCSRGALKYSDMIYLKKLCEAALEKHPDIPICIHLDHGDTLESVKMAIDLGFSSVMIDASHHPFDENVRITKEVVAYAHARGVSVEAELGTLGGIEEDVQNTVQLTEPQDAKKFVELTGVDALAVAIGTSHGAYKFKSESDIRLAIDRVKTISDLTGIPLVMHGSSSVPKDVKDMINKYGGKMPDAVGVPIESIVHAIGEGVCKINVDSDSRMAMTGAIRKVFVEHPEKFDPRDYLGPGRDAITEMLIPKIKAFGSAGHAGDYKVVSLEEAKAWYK
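Giardia FBPA (40 nM reagent) was preincubated 10 min at RT with compound (up to 57.5 uM final), then substrate plus GAPDH/TPI/NAD/arsenate coupling system with diaphorase/resazurin was added; resorufin fluorescence (525/598 nm) was read after 20 min.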
Shiga inhibitor – Shiga toxin inhibition; Vero cells, Shiga toxin protein synthesis inhibition reporter; inhibition, % at 38.7 µM; 290,000 compounds, 9.2% hits; AID 2315; in the data active = inhibition mostly above about 28%, no sharp cut-off; inactive = mostly below about 43%
Pf growth 96h – P. falciparum growth inhibition at 96 hours; AID 504834; P. falciparum luciferase reporter growth, 96 h; Potency, µM (titrated, usually from 28.7 µM), hits mostly inhibitors; 320,000 compounds, 6.9% hits
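Plates of compound plus infected erythrocytes (2% hematocrit, 0.05% parasitemia final) incubate 96 hours, 37 C, 5% CO2. Detection reagent added; reduced luminescence from the parasites' luciferase reporter flags inhibition.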
CHX counter – affects cycloheximide protein synthesis inhibition readout, counter-screen | max response, % | 300,000 compounds, 12% hits | cell reporter, cycloheximide protein synthesis inhibition counterscreen; in the data active = max response mostly above about 13%, no sharp cut-off; inactive = mostly below about 14%; also: read at 38.3 µM for the half of the compounds with a filed dose
NS1 function inh – inhibitors of influenza NS1 protein function. Potency, µM (top dose mostly 46.1 µM). 270,000 compounds, 0.4% hits; calls by dose curve; also: actives are rising curves; nearly all actives have a fitted effect of over 50% in size
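A cell-based growth assay was used: compounds that relieve NS1-induced slow growth of budding yeast raise OD600. Assay medium was yeast nitrogen base with ammonium sulphate and -URA supplement, pH 6.0, with 2% galactose.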
Pf growth 48h – P. falciparum growth inhibition at 48 hours (one generation). Potency, µM (series often up to 28.7 µM), hits mostly inhibitors. P. falciparum luciferase growth in erythrocytes, 48 h. 310,000 compounds, 5.9% hits
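First compound was added to culture medium, then infected red cells at 0.1% parasitemia and 2% hematocrit (final). After incubation at 37 C under 5% CO2, luciferase detection reagent was dispensed and light output recorded.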
A number is an active result; – = inactive; ? = inconclusive; · = no result shown; [ ] = dose if it differs, or a comment. Unless noted, calls follow the shape of the dose curve; as a rule, active = well fitted curve in the direction sought with a large enough effect; inconclusive = small, poorly fitted or top-dose-only effect, or another doubt; inactive = no such curve, though single readings can be large; an effect the other way counts as inactive or inconclusive.

SMILES	Giardia FBPA inh	Shiga inhibitor	Pf growth 96h	CHX counter	NS1 function inh	Pf growth 48h
O=C(N/N=C/c1ccncc1)c1ccc(NC(=O)c2cccc(Cl)c2)cc1	–	–	–	–	·	?
Cc1c(NC(=O)Nc2ccc3c(c2)OCO3)c(=O)n(-c2ccccc2)n1C	–	–	–	–	–	–
O=C(N/N=C/c1ccccc1)c1ccc(N2CCOCC2)c([N+](=O)[O-])c1	–	–	–	–	?	–
COc1ccc(NC(=O)c2c(OC)cccc2OC)c(OC)c1	–	–	?	–	–	4.7µM
Cc1nn2c(-c3ccc(S(=O)(=O)N4CCN(CCO)CC4)o3)nnc2c2ccccc12	–	–	10µM	–	–	9.3µM
O=S1(=O)CCOC[C@H](CC2CCCCC2)N1Cc1ccccc1Br	–	–	–	–	–	–
O=C(Cn1cc([N+](=O)[O-])cn1)Nc1ccccn1	–	–	?	–	–	–
COc1ccc(Cl)cc1NC(=O)CCc1nnc2ccc(N3CCN(C)CC3)nn12	·	–	?	–	–	–
COc1ccc(/C=N/NC(=O)CSCC(=O)Nc2ccccc2)cc1OC	–	–	–	–	–	–
COc1ccc(-c2noc(CCC(=O)NCC3CCCO3)n2)cc1OC (configuration not stated)	–	–	–	–	–	–
CCOc1ccc(NC(=O)CN(C)C(=O)C2CCN(c3ncnc4sc(C)c(C)c34)CC2)cc1OCC	–	–	?	–	–	?
Cc1nn(Cc2ccc(Cl)c(Cl)c2)c(C)c1NC(=O)c1cc(CC(C)C)on1	–	–	0.33µM	–	–	?
Cc1cccn2cc(-c3ccc(F)cc3)nc12	–	71.1	–	39.3	–	–
CSc1ccccc1C(=O)N1CCCC(CCC(=O)NCc2ccc(F)c(F)c2)C1 (configuration not stated)	–	–	?	–	–	?
COc1ccc(NC(=O)CN(C)C(=O)COc2ccccc2Cc2ccccc2)cc1	·	·	?	·	·	9.3µM
COc1cc(NC(=S)Nc2ncccc2C)cc(OC)c1OC	?	–	–	20	–	–
O=C(Cn1cc(C(F)(F)F)cc(Cl)c1=O)NCc1ccccc1	–	73	–	44	–	–
CCCSc1ccc([C@@H]2[C@H]3C(=O)N(CC)C(=O)[C@H]3[C@]3(C(=O)OC)CCCN23)cc1	·	·	15µM	·	·	9.3µM
CC(NS(=O)(=O)c1cn(C)c(=O)n(C)c1=O)c1ccccc1 (configuration not stated)	·	–	–	–	–	–
O=C(NC1CCSc2ccccc21)c1ccccc1Br (configuration not stated)	·	23	?	24	–	–
COc1ccc(N(CC(=O)NC2CCCC2)S(=O)(=O)c2ccc(NC(C)=O)cc2)cc1	–	–	–	–	–	?
CC1/C(=N/O)CC(c2ccccc2)N(C)C1c1ccccc1 (configuration not stated)	–	–	?	–	–	13µM
O=C(Nc1ccc(S(=O)(=O)Nc2ccccc2)cc1)C1CC1	·	–	–	–	–	–
COc1cc2c(cc1OC)-c1cc(=Nc3c(C)cc(C)cc3C)n(C)c(=O)n1CC2	–	·	0.76µM	·	–	0.67µM
COc1ccccc1C1CC(c2ccccc2)=NN1C(=S)Nc1ccccc1 (configuration not stated)	–	–	?	–	·	3.3µM
SMILES	Giardia FBPA inh	Shiga inhibitor	Pf growth 96h	CHX counter	NS1 function inh	Pf growth 48h
O=C1[C@H]2[C@H]3[C@H](O)[C@H](O)C/C(=N/OCc4ccccc4)[C@@H]3CC[C@@H]2C(=O)N1Cc1ccc2c(c1)OCO2	–[12.9 µM]	·	·	·	·	·
O=C(Cc1ccccc1Cl)Nc1cc(S(=O)(=O)N2CCOCC2)ccc1N1CCOCC1	·	·	10µM	·	·	?
COc1cccc(C(C(=O)NC2CCCCC2)N(C(=O)c2ccco2)c2ccc(-n3cnnn3)c(C)c2)c1 (configuration not stated)	–	–	–	–	–	14.7µM
CCOC(=O)C1CCN(Cc2nnnn2CCc2ccccc2)CC1	–	–	–	40.6	–	–
CC(=O)N1CCN(c2ccc(NC(=O)c3ccccc3C)cc2)CC1	–	–	–	10	–	–
O=C(COc1coc(CN2CCCc3ccccc32)cc1=O)Nc1ccc([N+](=O)[O-])cc1	·	·	–	·	·	–
COC(=O)c1ccc(OCC(=O)c2ccccc2OC)cc1	–	–	?	22.4	–	·
CCCC1/C(=N/O)CC(c2ccccc2)NC1c1ccccc1 (configuration not stated)	–	–	–	–	·	12µM
Cc1c(C(=O)N2CCOCC2)c(S(=O)(=O)N2CCN(c3ccc(Cl)cc3)CC2)c(C)n1C	–	–	–	–	–	?
CCC(C)CCCCC(=O)N[C@@H](CCN)C(=O)N[C@H](C(=O)N[C@@H](CCN)C(=O)N[C@H]1CCNC(=O)C([C@@H](C)O)NC(=O)[C@@H](CCN)NC(=O)[C@H](CCN)NC(=O)[C@H](CC(C)C)NC(=O)[C@@H](CC(C)C)NC(=O)[C@H](CCN)NC1=O)[C@@H](C)O (some centres not stated)	–	–	·	–	·	·
O=C(NC1CCCCC1)C(c1ccc2ncccc2c1)N(Cc1ccco1)C(=O)c1ccc2c(c1)OCCO2 (configuration not stated)	–	–	2.6µM	–	–	5.2µM
CCN(CC(=O)Nc1ccccc1C(F)(F)F)C(=O)/C=C/c1ccc(Cl)c([N+](=O)[O-])c1	·	·	–	·	·	–
Nc1ccc2c(c1)C(=O)N(c1cccc3ccccc13)C2=O	–	·	–	–	–	–
Cc1cc(=O)oc2cc(OCC(=O)Nc3ccccc3C(=O)O)ccc12	·	–	–	–	–	–
Cc1cccc(NC(=O)c2sc3nc(-c4ccccc4)cn3c2C)n1	–	66.1	?	35.8	–	?
CCC1=NN2C(=N)/C(=C\c3ccc(OCCOc4ccc(NC(C)=O)cc4)cc3)C(=O)N=C2S1	–	–	–	–	–	–
COc1ccc(-c2cc(-c3ccc(OC)c(OC)c3)n[nH]2)c(O)c1	–	97	?	71	–	·
Cc1cccn2cc(CCNS(=O)(=O)c3cccs3)nc12	–	–	–	20.7	–	–
CCc1ccc(N2CC(C(=O)Nc3cc(C)on3)CC2=O)cc1 (configuration not stated)	–	–	–	–	–	–
COC(=O)C12CC3(CCC4C5C(C(OCc6ccccc6)C41)C52)OCCO3 (configuration not stated)	–[12.9 µM]	·	·	·	·	·
COc1ccc(/C=C(\NC(=O)c2ccc(C)cc2)C(=O)NCCCn2ccnc2)cc1	–	–	–	–	–	–
Cc1cc(N/N=C/c2cccc([N+](=O)[O-])c2)nc(-n2nc(C)cc2C)n1	–	–	1µM	–	–	?
CC1=NN(C(=S)Nc2ccccc2)C(C)(C)C1	–	–	?	–	–	–
CN(C)C1=NCCN1CCC1CCCCC1	·	·	–	·	·	?
CC(C)[C@H](NC(=O)OC(C)(C)C)c1nnc(S(=O)(=O)Cc2c(F)cccc2Cl)o1	–	–	·	34	–	–
SMILES	Giardia FBPA inh	Shiga inhibitor	Pf growth 96h	CHX counter	NS1 function inh	Pf growth 48h
O=C1CC(C(=O)N2CCN(c3ccccc3O)CC2)CN1Cc1ccccc1 (configuration not stated)	·	·	?	·	·	–
COc1cc(O)c(C(CC(=O)N2CCCC2)c2cc(OC)c(OC)c(OC)c2)c(OC)c1 (configuration not stated)	–	–	–	–	–	?
CC(C)(C)c1ccc(NC(=O)Nc2ccc3ccccc3n2)cc1	–	–	?	–	–	–
O=C(O)Cn1cc(C(=S)N2CCCCC2)c2ccccc21	?	–	8.3µM	–	·	–
CC(=O)c1cccc(Nc2nc(=O)c3cccnc3s2)c1	–	–	–	–	–	·
COCC(=O)N1CCC2(CCCN(C(=O)Nc3cccc(F)c3)C2)CC1	–	·	·	·	·	·
CCCCn1c(C)cc2c(c1=O)C1O[C@](c3ccc(OC)cc3)(Cc3cc(OC)c(OC)cc31)O2	–[12.9 µM]	–	1.5µM	15	–	?
COc1ccc(OC(=O)c2cnc3n(c2=O)CCS3)cc1	–	–	–	15.5	–	–
